PAX8 inh HTS – lowers PAX8-driven luciferase in RMG-I cells. RMG-I TPO-luciferase reporter, SteadyGlo, 24 h. inhibition, % at 12.6 µM. 360,000 compounds, 1.2% hits. AID 652154;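 active means mean replicate inhibition at least 60% with every replicate also reaching 60%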;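 further: luciferase light reporting Pax8 driven TPO promoter activity; plate controls were median of neutral control wells for no effect and mitoxantrone controls for full effect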
SIRT5 inh – sirtuin-5 (human) deacylase inhibition | Q9NXA8 | AID 652115 | Purified SirT5, succinyl-peptide AMC, trypsin-coupled fluorescence | inhibition, % at 15 µM | 330,000 compounds, 1.1% hits; in the data active means inhibition above about 15%
Target sequence (Q9NXA8 whole entry, looked up): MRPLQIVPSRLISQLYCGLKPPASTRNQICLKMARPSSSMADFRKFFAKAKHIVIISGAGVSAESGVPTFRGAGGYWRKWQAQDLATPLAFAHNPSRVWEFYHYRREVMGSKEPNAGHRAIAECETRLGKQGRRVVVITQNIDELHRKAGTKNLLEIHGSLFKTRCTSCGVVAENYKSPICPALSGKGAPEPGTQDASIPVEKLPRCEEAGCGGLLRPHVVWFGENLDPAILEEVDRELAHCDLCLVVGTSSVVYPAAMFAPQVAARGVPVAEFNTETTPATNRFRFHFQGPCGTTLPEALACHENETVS
LGR2 inh – inhibitors of bursicon-induced Drosophila LGR2 receptor cAMP signaling | AID 720647 | HEK293 LGR2, CRE-luciferase, bursicon-stimulated, 4 h | inhibition, % at 9.99 µM | 380,000 compounds, 0.35% hits;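 active means drop in luminescence signal, shown as inhibition above about 50% in the replicate tests, limit read from the data, passing the limit was not always enough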;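 further: agonist challenge used bursicon conditioned medium at about half maximal strength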
Ecoli rRNA inh – inhibits bacterial ribosomal RNA function over humanized ribosomes. E. coli WT GFP vs humanized-ribosome RFP mutants, fluorescence, 24 h; stronger effect = lower value; DMSO median 0, no signal -100. 350,000 compounds, 1.6% hits. GFP signal change (wild-type ribosome), % (test concentration not listed);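 active means significant combined selectivity score with lowered wild-type GFP, culture density cut under 30%, mutant RFP and density less affected; inactive means any of these conditions unmet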
EWS-Fli inh – EWS/Fli transcriptional activity inhibition; A673 NR0B1-luciferase reporter, viability-normalised; inhibition, % at 12.6 µM; 350,000 compounds, 0.67% hits; AID 651661;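 active means mean inhibition of at least 50% after viability correction, with every replicate also passing that limit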;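 further: firefly luciferase signal divided by Alamar Blue viability fluorescence both relative to DMSO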
PGC1a acetyl inh – PGC1a acetylation modulation, inhibitor mode; 350,000 compounds, 0.17% hits; inhibition, % at 15.6 µM; U2OS PGC1a acetylation, AlphaScreen anti-acetyl-lysine; with virally co-expressed GCN5 acetyltransferase; AID 651687;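 active means every replicate shows inhibition of at least 40%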;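 further: 0% = neutral control wells and 100% = positive control wells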
Starred values were filed as active, the others as inactive. Most compounds without a hit are left out; they make up all but 3.4% or so of the library.

For O=C(O)c1ccc(-c2noc(-c3cccc(Cl)c3)n2)cc1 the results were PAX8 inh HTS -185, SIRT5 inh 3, LGR2 inh 2, Ecoli rRNA inh -23*, EWS-Fli inh -64 and PGC1a acetyl inh -1.
Screening CC(=O)N1[C@@H]2Cn3c(ccc(C4=CCCCC4)c3=O)[C@H]1[C@@H](C(=O)NC1CCCC1)[C@@H]2CO returned SIRT5 inh -11, LGR2 inh 8, Ecoli rRNA inh -2 and EWS-Fli inh -4.
CN1CCC(NCCC(c2ccc(F)cc2)c2ccc(Cl)cc2)CC1 (stereo not given) was read as PAX8 inh HTS inconclusive, SIRT5 inh -1, LGR2 inh -8, Ecoli rRNA inh 3 and EWS-Fli inh 55*.
O=C(NCc1ccc(-c2nc3ccccc3s2)cc1)c1ccco1 was read as PAX8 inh HTS -78, SIRT5 inh -1, LGR2 inh -40, Ecoli rRNA inh -20*, EWS-Fli inh -17 and PGC1a acetyl inh -10.
For CCC(=O)Oc1ccc2c(C)cc(=O)oc2c1C(=O)c1ccccc1 the results were PAX8 inh HTS 88*, LGR2 inh 12, Ecoli rRNA inh -3, EWS-Fli inh 11 and PGC1a acetyl inh 14.
`COc1cccc(-n2nnc3c(=O)n(CC(=O)NCC4CCCO4)cnc32)c1` (stereo not given) gave PAX8 inh HTS 11, SIRT5 inh 16*, LGR2 inh -13, Ecoli rRNA inh -1 and EWS-Fli inh 5.
O=C(CCN1CCCCC1)N[C@@H]1CC[C@H](CCn2cc(-c3ccc(F)cc3)nn2)O[C@H]1CO was read as PAX8 inh HTS 2, SIRT5 inh 0, LGR2 inh -8, Ecoli rRNA inh 3, EWS-Fli inh -1 and PGC1a acetyl inh 2.
`CN(CC(=O)Nc1cccc(Cl)c1)S(=O)(=O)c1ccc2[nH]c(=O)oc2c1` gave PAX8 inh HTS 3, SIRT5 inh 1, LGR2 inh 24, Ecoli rRNA inh -25*, EWS-Fli inh -3 and PGC1a acetyl inh 4.
For CCCCCc1c(-c2ccccc2F)ncn1CCc1ccccc1OC the results were PAX8 inh HTS 22, LGR2 inh 11, Ecoli rRNA inh -27 and EWS-Fli inh 24.
Screening N/C(=N\OC(=O)CC(c1ccccc1)c1ccccc1)c1cccnc1 returned PAX8 inh HTS 8, SIRT5 inh 2, LGR2 inh 14, Ecoli rRNA inh -20*, EWS-Fli inh 13 and PGC1a acetyl inh -19.
`CCN1CCN(CCCNC(=O)c2ccc3c(c2)NC(=O)/C(=C\c2cccc(C)c2)S3)CC1` gave PAX8 inh HTS 3, SIRT5 inh -3, LGR2 inh 17, Ecoli rRNA inh -55 and EWS-Fli inh 60*.
`COc1cc2c(c(OC)c1OC)-c1c(cc(OC)c(OC)c1OC)C[C@](C)(O)[C@@H](C)C2` gave PAX8 inh HTS 18, SIRT5 inh -3, LGR2 inh -3, Ecoli rRNA inh 9, EWS-Fli inh -4 and PGC1a acetyl inh 3.
`CCCCOC(=O)/C=C/c1c(C)[nH]c(=O)[nH]c1=O` gave PAX8 inh HTS -3, SIRT5 inh -2, LGR2 inh -5, Ecoli rRNA inh -34* and EWS-Fli inh -1.
Screening C[C@@H]1CN([C@H](C)CO)C(=O)c2cccc(NC(=O)c3ccc(-c4nccs4)cc3)c2O[C@@H]1CN(C)S(=O)(=O)c1cn(C)cn1 returned SIRT5 inh -9, LGR2 inh -11, Ecoli rRNA inh 1, EWS-Fli inh 3 and PGC1a acetyl inh -2.
For O=C(C[C@@H]1CC[C@H]2[C@@H](COC[C@@H](O)CN2C(=O)c2ccc(F)cc2)O1)NC1Cc2ccccc2C1 the results were PAX8 inh HTS 1, SIRT5 inh 0, LGR2 inh 6, Ecoli rRNA inh 3, EWS-Fli inh -3 and PGC1a acetyl inh 22.
For CCC(=O)N1CC2(CN[C@H](CO)c3c2c2ccc(OC)cc2n3C)C1 the results were Ecoli rRNA inh 2.
`CC1=C/C(=N\NC(=S)NCc2ccccc2)CC1` gave PAX8 inh HTS -32, SIRT5 inh 18*, LGR2 inh -22, Ecoli rRNA inh 7, EWS-Fli inh 9 and PGC1a acetyl inh 3.
